# In the library only some 6.5% were active in any assay of this set; here they are far more common.
# A340 absorber = compound absorbs light at 340 nm | compound absorbance at 340 nm, fold over control | fold change at 10 µM | 65,000 tested, under 10 active;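 active means at 10 µM dose, initial 340 nm absorbance at least 2 fold that of control wells; inactive means change under 2 fold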;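 further: initial absorbance extrapolated from kinetic A340 decline of NADH oxidation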
# Spn MK inh = inhibitors of Streptococcus pneumoniae mevalonate kinase | inhibition, % at 10 µM | purified MK, PK/LDH-coupled NADH absorbance 340 nm | actives 0.48% (n = 65,000);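 active means ranked among the strongest by inhibition in the single 10 µM screen, a fixed top-ranked set picked for dose follow-up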
# Spn PMK inh = inhibitors of Streptococcus pneumoniae phosphomevalonate kinase. purified PMK, PK/LDH-coupled NADH absorbance 340 nm. inhibition, % at 10 µM. actives 0.49% (n = 65,000). AID 539;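 active means top-ranked compounds by inhibition in the single 10 µM screen, taking a fixed number of the strongest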;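 further: 0% = full reaction with DMSO carrier and 100% = background rate without enzyme reaction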
# NADH enzymes = blocks coupling enzymes of NAD/NADH assays. coupled PK/LDH NADH assays, four targets. IC50, µM (doses to about 10 µM), for the others: at the highest dose inhibition. actives 0.02% (n = 65,000);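 active means single-dose screening hits from any of four coupled enzyme assays that gave an IC50 when retested across doses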;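 further: the DPM-DC format reads NADH fluorescence rather than 340 nm absorbance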
# DPM-DC inhibit = inhibitors of Streptococcus pneumoniae diphosphomevalonate decarboxylase. purified DPM-DC, PK/LDH coupled NADH fluorescence. calls only at 10 µM. actives 0.49% (n = 65,000). AID 556;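 active means the 320 compounds with the highest percent inhibition in the single-dose primary screen, excluding strongly autofluorescent ones, cut at about 32% in these data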;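 further: kinetic rate of NADH fluorescence loss reporting ADP formed by the decarboxylase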
# Fluor 339 460 = intrinsic fluorescence of library compounds, ex339/em460 – biochemical, MLSMR library, data from DPM-DC assay, artefact control, profiling panel. compound autofluorescence, ex339/em460 nm, NADH buffer; stronger effect = higher value; 1 = no-compound wells, NADH background. fluorescence fold increase at 10 µM. actives 5.5% (n = 65,000);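 active means at 10 µM, mean starting fluorescence two-fold or more over control wells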;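 further: signal is the first read of a kinetic run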
# The depositor's hits bear a star; i = inactive; x = no result shown; + = active, no number.
SMILES,A340 absorber,Spn MK inh,Spn PMK inh,NADH enzymes,DPM-DC inhibit,Fluor 339 460
N#Cc1nc(-c2ccco2)oc1NCCc1ccccc1,1,16,15,9%,i,2.1*
N#Cc1nc(-c2ccco2)oc1NCCN1CCOCC1,1,10,13,17%,i,3*
COc1cc(NC(=O)C2CCCCC2)c(OC)cc1NC(=O)CCC(=O)NCc1ccco1,1,2,14,5%,i,1.1
CCCCCCn1c(CN2CCN(C(=O)OCC)CC2)nc2c1c(=O)n(C)c(=O)n2C,1,7,9,5%,i,1.1
COc1ccc(CCN(Cc2cc3cc4c(cc3[nH]c2=O)OCO4)C(C)=O)cc1OC,1.1,10,13,16%,i,2.7*
CCC(=O)N/C(N)=N/c1nc(C)c2cc(OC)ccc2n1,1,2,1,1%,x,2.1*
O=C(CSc1ncnc2c1oc1ccccc12)NC1CCCCC1,1,9,9,7%,i,1
CCN(CCNC(=O)C1CCN(c2nnc(-n3cccc3)s2)CC1)c1ccccc1,1,11,11,21%,+,0.94
CCCCCC(=O)Nc1cc(N(C)C)nc2ccccc12,1.1,0,4,2%,x,2.2*
O=c1cc(O)c2c(=O)[nH]c(=O)n(-c3ccccc3)c2[nH]1,1,4,25*,10%,i,1.1
CCN(CC)S(=O)(=O)c1ccc(C2CNC(=O)C2)cc1 (configuration not stated),1.1,2,0,1%,i,1.1
CCSc1ccc2nnc(-c3ccc(F)cc3)n2n1,1,11,14,12%,i,2*
COc1cccc(Oc2cncnc2-c2ccc(OC)cc2O)c1,1.1,5,4,3%,i,1.1
O=c1c2ccccc2nc(-c2ccccc2)n1Cc1ccco1,0.99,8,3,4%,i,1.2
O=c1oc2c(CN3CCOCC3)c(O)c(Cl)cc2c2c1CCCC2,1.1,9,13,11%,x,3.8*
N#Cc1nc(COc2ccccc2)oc1N1CCN(Cc2ccccc2)CC1,1,8,7,5%,i,1.2
O=C(c1cc2c(=O)n3ccccc3nc2s1)N1CCOCC1,1.1,0,19,10%,x,4.9*
CCCN1CCC(N(C)CCc2ccc(OC)c(OC)c2)CC1,1,1,6,5%,i,1
Cc1ccc(C)c(N2CCN(C(=O)c3cc(S(=O)(=O)N4CCOCC4)ccc3F)CC2)c1,1,0,12,4%,i,1
Cc1ccc2[nH]c3c(NCc4ccco4)ncnc3c2c1,1.1,4,1,3%,x,3.8*
Nc1ccc(-c2nc3ccc(-c4nc5ccccc5o4)cc3[nH]2)cc1,1.1,0,5,3%,x,3.7*
COc1ccc2nc(C)cc(C(=O)O)c2c1,1,3,4,4%,x,3.8*
COc1ccc(-n2nnc3c(SCC(=O)NCC4CCCO4)ncnc32)cc1 (configuration not stated),1,2,11,4%,i,1.1
c1ccc(OCc2nc(-c3ccccc3)no2)cc1,1,2,1,1%,i,1.1

# Screening results (PubChem)
